Measurements reported in the supplement of paper PMC10338343.
± gives the standard deviation. Over roughly 5,500 sequences, “pre-steady-state target cleavage rate” has its median near 0.1; the highest 2% begin near 0.64. This is one part of a sample in which the highest values are shown more often than they occur.

Test system: MIWI (PIWIL1) piRISC loaded with piRNA #2 (30 nt)
Assay: pre-steady-state target cleavage rate (min^-1); MIWI and MILI are mouse PIWI proteins and EfPiwi is from a freshwater sponge; tags in brackets are library labels; higher = faster piRNA-guided slicing of the target
Conditions: guide: piRNA #2 5'p-UUAGGUAACCCAGUAGAUCCAGAGGAAUUC; auxiliary factor: 500 nM mouse GTSF1
Experimental: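 Cleave-'n-Seq: a library of target RNAs (target site embedded in constant flanks, ACAGCATTCCGCGTTAGTGATATCCG... 5' flank; DNA-blocked outside the site) at 0.1 nM was incubated with 1 nM active mouse MILI or MIWI piRISC (synthetic 5'-monophosphorylated piRNA guide) with or without 500 nM mouse GTSF1 at 33 °C for 1 min to 16 h. Uncleaved targets were sequenced and normalised to non-target controls, and the pooled three trials were fitted to a burst-and-steady-state model to give the pre-steady-state cleavage rate (min^-1; k3 is constrained to at most 1e-4). Sequence is the target site only; target names encode pairing extent (gX:gY) and contiguous / 1-mismatch / 2-mismatch / bulge geometry. Fits with R² ≤ 0 are excluded.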

| Sequence | pre-steady-state target cleavage rate |
| --- | --- |
| CUUUUCCUCUCGUUCUACUGGGUUACCUAA | 0.519 ± 0.041 |
| CUAUUCCUCAGGAUCUACUGCGUUACCUAA | 0.561 ± 0.069 |
| GAAAUCCUCUCGAUCUACUGGGUUACCUAA | 0.586 ± 0.054 |
| CUUAUCCUCUGGAUCUACAGGGUUACCAAA | 0.237 ± 0.03 |
| CUUAUCCUCUGGAUAUACUGGGUUACCUAA | 0.688 ± 0.052 |
| CAAUUCCUCUGGUUCUACUGGGUUACCUAA | 0.868 ± 0.05 |
| CAAUACCUCAGGAUCUACUGGGUUACCUAA | 0.656 ± 0.061 |
| CUUAUGCUCUGGAUCUACUGGGUUACGUAA | 0.534 ± 0.042 |
| GAAUUCCUCUGGUCUACUGGGUUACCUAA | 0.301 ± 0.059 |
| CUUAUCCUCUGGAUCAUCUGGGUUACCUAA | 0.246 ± 0.028 |
| CUUUUCCUCUCGAUCUACUGCGUUACCUAA | 0.845 ± 0.072 |
| CAAAUCCUCUGGUUCUACUGGGUUACCUAA | 0.79 ± 0.044 |
| CAAUUCCUCAGGAUCUACUGGGUUACCUAA | 0.695 ± 0.062 |
| CAAUACCUCUGGAUCUACUGGGUUACCUAA | 0.395 ± 0.06 |
| CAAUUCCUCCGGAUCUACUGGGUUACCUAA | 0.677 ± 0.096 |
| GAUUUCCUCUGGAUCUACUGGGUUACCUAA | 0.183 ± 0.042 |
| CUUAAGGACUGGAUCUACUGGGUCUACCUAA | 0.0638 ± 0.033 |
| CAAUUCCUCUGGAUCUACUGGGUUAGCCUAA | 0.651 ± 0.079 |
| CAAUUCCUCUGCUUCUACUGGGUUACCUAA | 0.653 ± 0.056 |
| GAAUUCCUCUGGAUAUACUGGGUUACCUAA | 0.551 ± 0.038 |

| Sequence | pre-steady-state target cleavage rate |
| --- | --- |
| CUAUUCCUCACCAUCUACUGGGUUACCUAA | 0.384 ± 0.049 |
| CUUAUCCUGUGGAUCUACUGGGUUACCUAA | 0.443 ± 0.056 |
| CUUAUCCUCUGGAUCUAGUGGGAUACCUAA | 0.0912 ± 0.02 |
| CUUAACCUCUGGAUCUACUGGUUACCUAA | 0.0564 ± 0.012 |
| CUUAAGGAGACCUUCUACUGGGUUACGUAA | 0.00451 ± 0.0027 |
| CAAUUCCUCUGGAUCUACUCGGUUUCCUAA | 0.0763 ± 0.028 |
| GAAUUCCACUGGAUCUACUCGGUUACCUAA | 0.193 ± 0.022 |
| CUAUUCCUCUCGGAUCUACUGGGUUACCUAA | 0.575 ± 0.089 |
| GAAUACCUCUGGAUCUACUGGGUAACCUAA | 0.168 ± 0.035 |
| GAAUUCCUCUGGAAGUACUGGGUUACCUAA | 0.511 ± 0.047 |
| CUAUUCCUCUCGAUCAACUGGGUUACCUAA | 0.637 ± 0.047 |
| CUUAACCUGUGGAACUACUGGGUUACCUAA | 0.177 ± 0.048 |
| CUUAAGGUCUGGAUGUUCUGGGUUACCUAA | 0.05 ± 0.018 |
| CUAUUCCUCUCGAUGUACUGGGUUACCUAA | 0.636 ± 0.045 |
| GAAUUCCUCUCGAUCUACUGGGUUAGCUAA | 0.237 ± 0.052 |
| CUUAUCCAUCUGGAUCUACUGGGUUACCUAA | 0.508 ± 0.051 |
| CUUUUCCUCAGGAUCUACUGGGUUACGUAA | 0.523 ± 0.067 |
| CUAUUCCACUGGAUCUACUGGGUUUCCUAA | 0.448 ± 0.066 |
| CUUAACCUCUGGAUCUACAGGGUUAGCUAA | 0.0376 ± 0.0069 |
| CUUAAGGUAUGGAUCUACUGGGUUACCUAA | 0.323 ± 0.035 |
